Assay outcomes from PubChem BioAssay.
ADAM10 inh = human ADAM10 inhibitors, primary screen, biochemical, QFRET, HTS. AID 720582, 2013. inhibition, % at 7 µM. recombinant ADAM10, EDANS/DABCYL FRET peptide cleavage, 3 h. 0.62% of 370,000 active. Disintegrin and metalloproteinase domain-containing protein 10 (Homo sapiens), O14672;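 active = inhibition above a per-campaign cutoff equal to the mean of compounds falling between control-based bounds plus 3 SD, cut at about 20% in these data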;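 also: 0% = DMSO wells while the 100% control is not disclosed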
Target sequence (O14672 214-748 limits assumed): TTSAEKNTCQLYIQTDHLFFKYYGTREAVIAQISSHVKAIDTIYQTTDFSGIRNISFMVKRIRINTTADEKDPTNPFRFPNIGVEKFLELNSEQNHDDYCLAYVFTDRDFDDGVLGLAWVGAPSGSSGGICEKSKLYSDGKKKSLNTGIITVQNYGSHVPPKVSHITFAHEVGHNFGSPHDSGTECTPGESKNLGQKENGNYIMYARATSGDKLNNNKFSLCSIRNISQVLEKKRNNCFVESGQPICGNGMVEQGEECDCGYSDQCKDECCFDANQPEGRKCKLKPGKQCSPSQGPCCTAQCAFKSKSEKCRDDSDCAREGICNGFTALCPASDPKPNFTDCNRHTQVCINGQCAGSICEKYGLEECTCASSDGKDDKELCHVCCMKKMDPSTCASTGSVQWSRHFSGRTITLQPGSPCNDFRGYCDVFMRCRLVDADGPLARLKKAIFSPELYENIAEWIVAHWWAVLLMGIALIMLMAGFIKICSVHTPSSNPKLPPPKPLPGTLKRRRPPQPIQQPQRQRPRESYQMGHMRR
ADAM17 inh = ADAM17 inhibitors, primary screen, biochemical, QFRET; inhibition, % at 6.95 µM; AID 720648, 2013; Disintegrin and metalloproteinase domain-containing protein 17 (Homo sapiens), P78536; recombinant ADAM17, EDANS/DABCYL FRET peptide cleavage; 0.83% of 370,000 active;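 active = inhibition above the mean of compounds lying between control limits plus 3 SD, set per campaign, cut at about 8.5% in these data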;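 also: 0% = DMSO-only wells as the low control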
PLC-beta3 inh = human PLC-beta3 inhibitors, primary screen, biochemical, fluorescence; 1-phosphatidylinositol 4,5-bisphosphate phosphodiesterase beta-3 (Homo sapiens), Q01970; Purified PLC-beta3, fluorogenic substrate; inhibition, % at 12.2 µM; 0.18% of 370,000 active;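 also: 0% = median of compound wells on plate and 100% = full blocker control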
PLCg1 inh = PLC-gamma1 enzyme inhibitors, primary screen, biochemical, fluorescence, purified enzyme. 1-phosphatidylinositol 4,5-bisphosphate phosphodiesterase gamma-1 (Homo sapiens), P19174. inhibition, % at 12.2 µM. 0.84% of 370,000 active. fluorogenic substrate; in the data active = inhibition above about 9.5%
Rce1 inh = yeast Rce1p protease inhibitors, primary screen, biochemical, fluorescence, cell-free homogeneous; CAAX prenyl protease 2 (Saccharomyces cerevisiae (strain ATCC 204508 / S288c)), Q03530; yeast membranes, quenched prenylated peptide cleavage fluorescence; calls only; 0.27% of 290,000 active; AID 2563, 2010;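 active = fall in fluorescence gain of 50% or more versus controls, with final raw signal at or below 3038400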;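 also: plate controls were neutral control wells for no effect and wells lacking membranes for full effect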
PLCg1 ctr = PLC-gamma1 enzyme inhibitors, counter-screen for PLC-beta3 inhibitor project, biochemical, fluorescence; shares compounds with PLCg1 inh; purified PLC-gamma1, fluorogenic substrate; inhibition, % at 12.3 µM; 3.1% of 3,300 active; AID 743258, 2014; in the data active = inhibition above about 9.5%
PLCb3 confirm = PLC-beta3 inhibitor confirmation, biochemical, fluorescence, purified enzyme; shares compounds with PLCg1 inh; fluorogenic substrate fluorescence; inhibition, % at 12.3 µM; 1% of 3,300 active; AID 743261, 2014
* hit, by the source's call; i = inactive; x = no result shown. An excerpt weighted towards active compounds, which were near 2.1% of everything screened. Rule as the data show it, unless noted: active = inhibition above about 11%; inactive = the rest.

SMILES	ADAM10 inh	ADAM17 inh	PLC-beta3 inh	PLCg1 inh	Rce1 inh	PLCg1 ctr	PLCb3 confirm
CCNC(=O)COc1ccc(CC)cc1	5.5	2.0	7.2	5.0	i	x	x
COCCCN1C(=O)C(CC(=O)NCCN2CCOCC2)CC(C(=O)N2CCOCC2)=C1C (stereo unspecified)	-6.7	-6.2	3.1	-0.4	x	x	x
COc1ccc(NS(=O)(=O)c2ccc(SC)cc2)cc1	8.0	1.7	0.1	12.4*	i	7.9	1.5
COc1ccc(/C=C/C(=O)O)cc1S(=O)(=O)N1CCc2ccccc2C1	-6.1	-3.3	-1.2	3.9	i	x	x
CC(C)CCNC(=O)C1CCN(c2nc3ccccc3o2)CC1	-7.5	-6.1	1.2	-2.3	i	x	x
CCN(C(=O)COC(=O)c1cccc(NS(=O)(=O)c2ccc(F)c(F)c2)c1)C1CCS(=O)(=O)C1 (stereo unspecified)	x	x	x	x	i	x	x
Cc1cccc(OCC(O)Cn2c(=N)n(Cc3ccccc3)c3ccccc32)c1 (stereo unspecified)	8.9	-18.1	0.9	11.6*	i	0.3	-6.2
O=C(O)/C=C/C(=O)NCc1ccccc1	1.2	6.7	6.4	10.2*	i	-5.5	-2.5
CCOC(=O)c1c(-c2ccc(-c3ccccc3)cc2)csc1NC(=O)c1cccc(N2C(=O)CCC2=O)c1	-1.9	-2.1	-2.4	-1.9	i	x	x
COc1ccc(/C=N/N2CCN(C)CC2)cc1O	-6.7	-0.5	3.1	11.0*	i	5.5	0.9
Cc1ccc(CNC(=O)CCCC(=O)O)cc1	4.4	4.8	10.8*	5.3	i	-5.6	-2.0
Cc1cnc(CNC(=O)C2(C)CCCN2CC(C)C)cn1 (stereo unspecified)	-5.5	-1.3	-2.7	-5.4	x	x	x
C[C@@H]1CCCCO[C@H](CN(C)S(=O)(=O)c2ccccc2)[C@@H](C)CN([C@H](C)CO)C(=O)c2cc(NC(=O)Cc3ccccc3)ccc2O1	-4.9	2.2	-1.2	-2.3	x	x	x
Cc1cc(C)c(C)c(OCCCN(C)C)c1	2.5	1.4	8.2	7.2	i	x	x
CCOc1cc(/C=N/Nc2cccc(C(=O)O)c2)ccc1OC(=O)c1ccccc1	2.9	-0.4	-4.2	0.2	i	x	x
CC(NCCCSc1ccccc1)C(O)c1ccc(O)cc1 (stereo unspecified)	-5.8	-4.2	5.0	5.1	x	x	x
COCCCNc1nc(N)c([N+](=O)[O-])c(NCc2ccccc2)n1	-0.7	0.3	1.2	10.2*	i	5.4	-0.7
O=C(c1cc2ccccc2[nH]1)N(Cc1cccnc1)CC1CCCN(C2CCCCC2)C1 (stereo unspecified)	-5.5	-4.3	-13.4	-3.6	i	x	x
O=C(NCCc1ccccc1)C1CCN(S(=O)(=O)c2cccs2)CC1	2.0	7.3	8.6	9.8*	i	-6.0	-4.0
COc1ccc(N/N=C(\C#N)C(=N)SCc2ccccc2)cc1	7.6	4.4	2.1	9.6*	i	6.0	2.4
COCc1cc(C)n(CC(=O)NC(C)c2ccccc2)c(=O)c1C#N (stereo unspecified)	-256.4	-61.7	-25.1	-24.8	i	x	x
CC(=O)Nc1ccc(-c2csc(Nc3ncccn3)n2)cc1	10.1	-1.3	-3.6	9.9*	x	1.8	3.8
CCN1C/C(=C\c2cccc([N+](=O)[O-])c2)C(=O)/C(=C/c2cccc([N+](=O)[O-])c2)C1	9.8	1.6	6.2	12.5*	x	0.9	0.2
O=C(c1nnsc1S(=O)(=O)c1ccc(Cl)cc1)N1CCOCC1	8.5	-1.1	7.3	17.5*	i	8.8	-0.5
CC(C)Cn1c(SCC(=O)N2CCCc3ccccc32)nc2ccccc2c1=O	10.9	3.8	-0.9	11.0*	i	1.0	1.2
SMILES	ADAM10 inh	ADAM17 inh	PLC-beta3 inh	PLCg1 inh	Rce1 inh	PLCg1 ctr	PLCb3 confirm
Cc1ccc(O)c(C(=O)c2cnc3c(c2)COc2ccccc2-3)c1	2.6	-1.4	-5.5	14.2*	i	-15.1	-11.2
C[C@@H]1COc2cc(N3CCSCC3)ccc2S(=O)(=O)N1C	-2.4	-2.5	-4.2	0.7	x	x	x
O=C(CCNC(=O)c1ccccc1)NCCc1ccc(Cl)cc1	6.3	3.0	-0.1	9.6*	i	-5.3	-4.1
COc1ccc(NC(=O)CNc2ccc(C#N)cc2)cc1	-0.8	0.9	-1.0	1.2	x	x	x
CC1(C)c2ccccc2-c2nc3ccccc3cc2C1O (stereo unspecified)	-7.9	4.2	-2.2	10.8*	i	-9.0	-10.3
Cc1cc(C)nc(NC(=O)CSc2nnnn2-c2ccccc2)n1	-1.6	-0.8	0.7	12.0*	i	-0.1	1.8
Cc1ccc(NS(=O)(=O)c2c(C)[nH]c(C)c2C(=O)N2CCCCC2)cc1F	5.2	-0.4	-44.0	-0.1	i	x	x
CCOc1cc(CNCCO)c(Cl)cc1OCC(=O)NCCc1ccccc1	9.3	7.3	11.6*	3.8	i	-5.8	-1.7
CCCCc1ccc(NC2=NCC(=O)N2CCc2ccccc2)cc1	6.0	3.1	-5.0	-3.6	i	x	x
O=C(/C=C(\Nc1ccc(Br)c(F)c1)c1ccccc1)c1ccccc1	-9.5	-1.0	4.2	4.0	x	x	x
O=C(CSc1n[nH]c(-c2ccccc2)n1)Nc1ccc(F)cc1F	1.8	0.0	-6.4	0.4	i	x	x
O=C(c1cnc2c(c1)COc1ccc(Cl)cc1-2)c1ccccc1O	1.4	-0.6	2.5	12.2*	i	-25.4	-23.6
Cn1c(COc2ccccc2)nnc1SCC(=O)Nc1ccccc1-c1ccccc1	-3.5	4.8	2.0	-1.4	x	x	x
COc1ccc(NC(=S)N(CCCN2CCCC2)Cc2cccs2)cc1	-7.4	-6.2	-0.5	-0.7	i	x	x
CCC(=O)Nc1c(C)nn(-c2ccc(C)c(C)c2)c1C	-5.1	-0.7	2.0	2.6	i	x	x
CCn1nc(C)c(NC(=O)CSc2nnc(-c3ccco3)n2C)c1C	11.7	4.8	10.9*	7.3	i	-2.1	2.2
O=C(NCCCN1CCCC1=O)Nc1ccccc1F	-10.2	-5.8	-5.9	10.7*	i	-4.6	-0.2
c1ccc(N2CCN(c3ncnc4scc(-c5cccs5)c34)CC2)cc1	0.6	-3.2	-2.2	11.1*	x	-3.5	0.3
C=CCn1c(SCC(=O)Nc2ccccc2-c2ccccc2)nnc1-c1ccccc1	8.6	3.9	9.8	13.2*	x	-0.9	1.6
Cc1ccc(C(=O)NCC(=O)NCC(c2ccco2)N2CCCCC2)cc1C (stereo unspecified)	-4.5	0.5	2.8	4.3	x	x	x
